Results from PubChem BioAssay (NCATS).
“And” between values parts separate entries of the source, which are not always exact repeats. Equal values may be shown once. Records with an inconclusive call do not appear. A call without a number means that no potency is given here. Where a structure was tested more than once in an assay, its records may differ in their call. The source made the active and inactive calls. Unless noted, calls follow the shape of the dose curve; as a rule, active = well fitted curve in the direction sought with a large enough effect; inconclusive = small, poorly fitted or top-dose-only effect, or another doubt; inactive = no such curve, though single readings can be large; an effect the other way counts as inactive or inconclusive.

Legend:
[1] = target: Cytochrome P450 2C9 (Homo sapiens) (UniProt P11712); assay: Cytochrome P450 family 2 subfamily C member 9 (CYP2C9) small molecule antagonists: luciferase biochemical (cell-free) qHTS assay (AID 1645842; active = well fitted curve in the direction sought with a large enough effect in the repeat runs; an effect the other way counts as inactive or inconclusive; also: nearly all actives have a fitted effect of over 55% in size; also: potency is read from the fitted curve at half-maximal effect; as to activity change, negative = inhibition: series mostly up to about 57 µM)
Procedure, shortened: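 P450-Glo CYP2C9 system: proluciferin substrate with enzyme in mix containing 0.4% BSA, 10 min at room temperature, then NADPH regeneration solution added and incubated 1 h at 37C. Detection reagent stopped reaction; luminescence read after 20 min as RLU.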

[2] = Primary qHTS for inhibitors of nuclear receptor binding SET domain protein 2 (NSD2) in an isogenic RCH-ACV NSD2 p.E1099K mutant (9B) (AID 1645876); also: nearly all actives have a fitted effect of over 70% in size; also: potency is read from the fitted curve at half-maximal effect
[3] = Primary qHTS for inhibitors of nuclear receptor binding SET domain protein 2 (NSD2) in an RCH-ACV wild type WT cells (2C) (AID 1645877); also: nearly all actives have a fitted effect of over 70% in size; also: potency is read from the fitted curve at half-maximal effect
Papain (Carica papaya) = Papain (Carica papaya) (UniProt P00784); assay: Primary qHTS assay for inhibitors of the protease papain (AID 1645873);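 also: papain turnover of Z-FR-AMC read as the AMC fluorescence gain over 10 min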; also: potency is read from the fitted curve at half-maximal effect; as to activity change, negative = inhibition: series mostly up to about 50 µM
[4] = target: Rap guanine nucleotide exchange factor 3 (Homo sapiens) (UniProt O95398); assay: Confirmatory qHTS for antagonist of cAMP-regulated guanine nucleotide exchange factor 3 (EPAC1) (AID 1645880); also: nearly all actives have a fitted effect of over 55% in size; also: potency is read from the fitted curve at half-maximal effect
Procedure, shortened: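 Released BODIPY-GDP fluoresces less than Rap1-bound BODIPY-GDP; the signal is followed at 480/540 nm at 5-min intervals over 30 min, after 5 min at room temperature. Reactions contain 100 nM EPAC1, 250 nM RAP1B-BODIPY-GDP and 50 uM GDP; results are normalized to ATA and DMSO.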

[5] = target: Rap guanine nucleotide exchange factor 3 (Homo sapiens) (UniProt O95398); assay: Confirmatory qHTS for agonist of cAMP-regulated guanine nucleotide exchange factor 3 (EPAC1) (AID 1645881);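 also: EPAC1 catalysed release of BODIPY-GDP from Rap1B seen as fluorescence loss; nearly all actives have a fitted effect of over 75% in size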
[6] = target: Rap guanine nucleotide exchange factor 4 (Homo sapiens) (UniProt Q8WZA2); assay: Confirmatory qHTS for agonist of cAMP-regulated guanine nucleotide exchange factor 4 (EPAC2) (AID 1645884);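 also: nucleotide exchange releases bodipy-GDP from Rap1 and this lowers its fluorescence; nearly all actives have a fitted effect of over 65% in size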
[7] = target: Rap guanine nucleotide exchange factor 4 (Homo sapiens) (UniProt Q8WZA2); assay: Confirmatory qHTS for antagonist of cAMP-regulated guanine nucleotide exchange factor 4 (EPAC2) (AID 1645885); also: nearly all actives have a fitted effect of over 25% in size; also: potency is read from the fitted curve at half-maximal effect
[8] = target: Rap guanine nucleotide exchange factor 3 (Homo sapiens) (UniProt O95398); assay: Counterscreen qHTS for antagonist of cAMP-regulated guanine nucleotide exchange factor 3 (EPAC1) (AID 1645888)
Procedure, shortened: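 Measured: fluorescence of BODIPY-GDP bound to Rap1B, which falls as exchange proceeds. Conditions include 50 uM competing GDP, 5 and 30 min reads, and a later cAMP challenge for antagonist detection.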

Chain of Papain (Carica papaya) (P00784 whole entry, looked up): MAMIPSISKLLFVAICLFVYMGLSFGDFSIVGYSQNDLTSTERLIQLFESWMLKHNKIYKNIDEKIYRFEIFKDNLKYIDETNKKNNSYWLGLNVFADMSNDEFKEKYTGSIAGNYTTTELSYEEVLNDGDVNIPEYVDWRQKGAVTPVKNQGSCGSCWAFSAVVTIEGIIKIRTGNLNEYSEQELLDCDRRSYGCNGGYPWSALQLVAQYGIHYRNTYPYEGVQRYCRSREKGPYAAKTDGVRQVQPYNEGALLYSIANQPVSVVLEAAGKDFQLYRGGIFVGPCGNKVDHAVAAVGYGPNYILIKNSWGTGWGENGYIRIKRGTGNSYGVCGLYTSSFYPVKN
Chain of Cytochrome P450 2C9 (Homo sapiens) (P11712 whole entry, looked up): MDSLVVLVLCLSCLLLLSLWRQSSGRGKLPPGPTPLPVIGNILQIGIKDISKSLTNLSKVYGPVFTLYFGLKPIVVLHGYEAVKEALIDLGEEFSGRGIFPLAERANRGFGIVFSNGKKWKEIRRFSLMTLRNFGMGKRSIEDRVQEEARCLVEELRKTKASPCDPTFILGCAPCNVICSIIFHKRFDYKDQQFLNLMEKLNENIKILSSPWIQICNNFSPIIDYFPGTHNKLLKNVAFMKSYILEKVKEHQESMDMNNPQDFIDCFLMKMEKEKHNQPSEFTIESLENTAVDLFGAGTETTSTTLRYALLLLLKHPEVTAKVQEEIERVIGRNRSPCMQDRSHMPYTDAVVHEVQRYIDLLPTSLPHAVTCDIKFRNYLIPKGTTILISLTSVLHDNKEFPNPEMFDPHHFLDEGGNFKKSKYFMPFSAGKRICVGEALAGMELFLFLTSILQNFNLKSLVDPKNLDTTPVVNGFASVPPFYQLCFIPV
Chain of Rap guanine nucleotide exchange factor 4 (Homo sapiens) (Q8WZA2 whole entry, looked up): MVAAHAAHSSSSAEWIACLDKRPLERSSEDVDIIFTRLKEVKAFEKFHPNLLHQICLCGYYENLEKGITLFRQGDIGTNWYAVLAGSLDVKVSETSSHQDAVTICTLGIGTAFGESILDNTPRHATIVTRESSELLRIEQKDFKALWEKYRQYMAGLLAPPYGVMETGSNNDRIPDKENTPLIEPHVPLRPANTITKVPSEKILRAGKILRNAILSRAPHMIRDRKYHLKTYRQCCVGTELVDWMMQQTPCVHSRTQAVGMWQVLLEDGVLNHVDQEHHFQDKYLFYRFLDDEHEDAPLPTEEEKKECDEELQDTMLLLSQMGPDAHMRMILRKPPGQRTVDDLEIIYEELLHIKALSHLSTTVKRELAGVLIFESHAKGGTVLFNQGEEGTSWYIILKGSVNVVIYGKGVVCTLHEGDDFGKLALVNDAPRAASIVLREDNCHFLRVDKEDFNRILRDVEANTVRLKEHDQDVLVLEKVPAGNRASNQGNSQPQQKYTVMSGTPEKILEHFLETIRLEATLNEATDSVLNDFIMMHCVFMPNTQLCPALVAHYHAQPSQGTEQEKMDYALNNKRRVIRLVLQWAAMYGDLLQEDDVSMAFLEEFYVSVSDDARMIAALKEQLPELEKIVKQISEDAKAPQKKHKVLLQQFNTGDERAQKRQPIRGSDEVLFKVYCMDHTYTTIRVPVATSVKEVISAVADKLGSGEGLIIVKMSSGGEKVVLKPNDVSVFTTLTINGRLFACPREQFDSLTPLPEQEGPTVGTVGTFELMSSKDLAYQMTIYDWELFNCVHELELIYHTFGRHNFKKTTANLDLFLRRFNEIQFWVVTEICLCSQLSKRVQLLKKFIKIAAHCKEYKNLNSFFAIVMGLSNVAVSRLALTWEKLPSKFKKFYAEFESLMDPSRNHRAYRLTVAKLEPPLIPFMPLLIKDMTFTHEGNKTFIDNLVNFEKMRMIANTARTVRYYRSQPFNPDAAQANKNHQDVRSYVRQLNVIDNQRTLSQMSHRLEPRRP
Chain of Rap guanine nucleotide exchange factor 3 (Homo sapiens) (O95398 whole entry, looked up): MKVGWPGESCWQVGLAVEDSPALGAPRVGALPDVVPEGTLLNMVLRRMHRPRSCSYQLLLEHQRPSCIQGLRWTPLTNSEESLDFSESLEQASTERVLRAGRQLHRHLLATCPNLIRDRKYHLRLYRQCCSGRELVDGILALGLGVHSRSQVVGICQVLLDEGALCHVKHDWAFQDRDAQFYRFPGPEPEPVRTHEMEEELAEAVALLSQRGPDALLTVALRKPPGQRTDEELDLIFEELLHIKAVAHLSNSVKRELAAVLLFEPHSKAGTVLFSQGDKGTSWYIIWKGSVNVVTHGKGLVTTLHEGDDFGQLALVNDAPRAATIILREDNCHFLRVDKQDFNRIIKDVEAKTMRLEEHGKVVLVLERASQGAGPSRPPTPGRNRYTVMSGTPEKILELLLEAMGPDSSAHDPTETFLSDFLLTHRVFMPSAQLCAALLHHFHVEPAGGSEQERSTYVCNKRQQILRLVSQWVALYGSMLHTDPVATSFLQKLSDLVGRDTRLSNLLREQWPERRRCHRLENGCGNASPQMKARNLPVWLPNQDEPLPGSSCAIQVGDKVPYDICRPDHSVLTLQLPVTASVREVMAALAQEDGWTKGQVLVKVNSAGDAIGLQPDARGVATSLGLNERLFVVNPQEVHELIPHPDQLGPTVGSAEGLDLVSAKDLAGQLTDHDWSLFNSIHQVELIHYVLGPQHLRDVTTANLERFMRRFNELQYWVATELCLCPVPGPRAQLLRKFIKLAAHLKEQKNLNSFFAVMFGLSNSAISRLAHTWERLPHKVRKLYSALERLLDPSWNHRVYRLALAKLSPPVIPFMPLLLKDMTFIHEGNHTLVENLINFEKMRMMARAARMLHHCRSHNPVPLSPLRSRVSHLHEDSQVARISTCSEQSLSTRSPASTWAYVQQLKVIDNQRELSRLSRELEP

COc1cc(C(=O)N2CCOCC2)cc(OC)c1OC
Potency [1]: inactive | Potency [2]: inactive | Potency [3]: inactive

N[C@H](C(=O)O)c1ccc(O)cc1
Potency [1]: inactive | Potency [2]: inactive | Potency [3]: inactive

O=C(O)[C@@H]1CSCN1
Potency [1]: inactive | Potency [2]: inactive | Potency [3]: inactive

NC(=O)N/N=C/c1ccc([N+](=O)[O-])o1
Potency [1]: inactive | Potency [3]: 24.3 µM (active)

O=C(O)c1ccccc1-c1ccc(C(F)(F)F)cc1
Potency [1]: inactive | Potency [2]: inactive | Potency [3]: inactive

CC1(C)OC(=O)NC1=O
Potency [1]: inactive | Potency [2]: inactive | Potency [3]: inactive

C[C@]12CC[C@@H]3c4ccc(O)cc4CC[C@H]3[C@@H]1CC[C@@H]2OC(=O)CCC1CCCC1
Potency [1]: 19 µM (active) | Potency [2]: inactive | Potency [3]: inactive

C[C@H]1O[C@@H](n2cc(F)c(=O)[nH]c2=O)[C@H](O)[C@@H]1O
Potency [1]: inactive | Potency [2]: 20.9 µM (active) | Potency [3]: 20.9 µM (active)

COc1ccc2cc1Oc1cc3c(cc1OC)CC[N+](C)(C)[C@H]3Cc1ccc(cc1)Oc1c(OC)c(OC)cc3c1[C@@H](C2)[N+](C)(C)CC3
Potency [1]: inactive | Potency [2]: inactive | Potency [3]: inactive

O=c1cc[nH]c(=S)[nH]1
Potency [1]: inactive | Potency [3]: inactive

C[C@]12C[C@H](O)[C@H]3[C@@H](CCC4=CC(=O)CC[C@@]43C)[C@@H]1CC[C@@H]2C(=O)CO
Potency (Papain (Carica papaya)): inactive

CC(O)CN(CCN(CC(C)O)CC(C)O)CC(C)O (stereo not drawn)
Potency [1]: inactive | Potency [2]: inactive | Potency [3]: inactive

C[C@@H]1CC[C@@]2(OC1)O[C@H]1C[C@H]3[C@@H]4CC[C@H]5C[C@@H](O)CC[C@]5(C)[C@H]4CC(=O)[C@]3(C)[C@H]1[C@@H]2C
activity change, negative = inhibition [1]: 5.2% [at 4.83 µM] (inactive) | activity change, negative = viability loss [2]: -10.8% [at 4.96 µM] (inactive) | outcome [3]: inactive [at 4.96 µM]

CCCCN(CCCC)CCCOC(=O)c1ccc(N)cc1
Potency [1]: inactive | Potency [2]: inactive | Potency [3]: inactive

NCCNCCNCCN
Potency [1]: inactive | Potency [2]: inactive | Potency [3]: inactive

Cc1cc(O)cc2c1O[C@](C)(CCC[C@H](C)CCC[C@H](C)CCCC(C)C)CC2
Potency [1]: inactive | Potency [2]: inactive | Potency [3]: inactive

CC1=C(CC(=O)O)c2cc(F)ccc2/C1=C\c1ccc(S(C)=O)cc1 (stereo not drawn)
Potency (Papain (Carica papaya)): inactive

N=c1c[n+](N2CCOCC2)[n-]o1
Potency (Papain (Carica papaya)): inactive

CC12CCC(CC1)C(C)(C)O2
Potency [1]: inactive | Potency [2]: inactive | Potency [3]: inactive

Nc1ccc(S(=O)(=O)Nc2nccs2)cc1
Potency [1]: inactive | Potency [2]: inactive | Potency [3]: inactive

Nc1ccc(S(=O)(=O)Nc2ccccc2)cc1
Potency [1]: inactive | Potency [2]: inactive | Potency [3]: inactive

CCCc1c(OCCCCc2nn[nH]n2)ccc(C(C)=O)c1O
Potency [1]: 0.138 µM (active) | Potency [4]: 55.9 µM (active) and inactive | Potency [5]: inactive | Potency [6]: inactive | Potency [7]: 15.6 µM (active) | activity change, negative = inhibition [7]: -26.3% [at 12.7 µM] (inactive) | outcome [8]: inactive

C[C@@H]1CN(c2c(F)c(F)c3c(=O)c(C(=O)O)cn(C4CC4)c3c2F)C[C@H](C)N1
Potency [1]: inactive | Potency [2]: inactive | Potency [3]: inactive

O=C(O)CN1C(=O)c2cccc3cccc(c23)C1=O
Potency [1]: inactive | Potency [2]: inactive | Potency [3]: inactive

[O-][n+]1cccc(CO)c1
Potency [1]: inactive | Potency [2]: inactive | Potency [3]: inactive

CC(C)(C)C(=O)NCCCC(=O)O
Potency [1]: inactive | Potency [2]: inactive | Potency [3]: inactive

O=C1Nc2ccc(Cl)cc2[C@@](C#CC2CC2)(C(F)(F)F)O1
Potency [1]: 17.4 µM (active) | Potency [2]: 18.6 µM (active) | Potency [3]: 20.9 µM (active) and 26.3 µM (active) | Potency [4]: inactive | Potency [5]: inactive | Potency [7]: 44.1 µM (active)

CC1(C)Oc2ccc(C#N)cc2[C@@H](N2CCCC2=O)[C@@H]1O
Potency [1]: inactive | Potency [4]: inactive | Potency [5]: inactive | Potency [6]: inactive | Potency [7]: inactive

N[C@@H](CSSC[C@H](N)C(=O)O)C(=O)O
activity change, negative = inhibition [1]: 15.4% [at 0.91 µM] (inactive) | activity change, negative = viability loss [2]: -6.57% [at 0.588 µM] (inactive) | activity change, negative = cell killing [3]: 2.98% [at 0.588 µM] (inactive)

O=c1cc(CO)occ1O
Potency [1]: inactive | Potency [2]: inactive | Potency [3]: inactive

Cc1cc2nc3c(=O)[nH]c(=O)nc-3n(C[C@H](O)[C@H](O)[C@H](O)CO)c2cc1C
Potency [1]: inactive | Potency [2]: inactive | Potency [3]: inactive | Potency [4]: inactive | Potency [7]: inactive

C=CCn1c(=O)n([C@@H]2O[C@H](CO)[C@@H](O)[C@H]2O)c2nc(N)[nH]c(=O)c21
Potency [1]: inactive | Potency [2]: inactive | Potency [3]: inactive

N[C@H]1C(O)O[C@H](CO)[C@@H](O)[C@@H]1O (stereo partly drawn)
Potency [1]: inactive | Potency [2]: inactive | Potency [3]: inactive

CC(C)(C)[C@]1(O)CCN2C[C@H]3c4ccccc4CCc4cccc(c43)[C@@H]2C1
Potency (Papain (Carica papaya)): inactive and 15.8 µM (active)

COc1ccc(S(=O)(=O)Nc2nnc(CC(C)C)s2)cc1
Potency [1]: 21.9 µM (active) | Potency [2]: inactive | Potency [3]: inactive

CC(C)(C(=O)O)c1ccc(C(O)CCCN2CCC(C(O)(c3ccccc3)c3ccccc3)CC2)cc1 (stereo not drawn)
Potency (Papain (Carica papaya)): inactive

NC1[C@H]2CN(c3nc4c(cc3F)c(=O)c(C(=O)O)cn4-c3ccc(F)cc3F)C[C@@H]12 (stereo partly drawn)
Potency [1]: inactive | Potency [2]: 2.99 µM (active) | Potency [3]: 5.31 µM (active)

CC(C)NC[C@H](O)c1ccc(O)c(O)c1
Potency (Papain (Carica papaya)): 1.12 µM (active) and inactive

O=c1cc[nH]c(=O)[nH]1
Potency [1]: inactive | Potency [2]: inactive | Potency [3]: inactive

CC(=O)CCC(=O)O
Potency [1]: inactive | Potency [2]: inactive | Potency [3]: inactive

COc1ccccc1O
Potency [1]: inactive | Potency [3]: 39 µM (active)

CCN(CC)CCCC(C)Nc1c2ccc(Cl)cc2nc2ccc(OC)cc12 (stereo not drawn)
Potency [4]: inactive | Potency [5]: inactive | Potency [7]: inactive

OCCN1CCN(CCCN2c3ccccc3Sc3ccc(Cl)cc32)CC1
Potency [4]: inactive | Potency [5]: inactive

Cc1cccc(Nc2cc(Cl)nc(SCC(=O)O)n2)c1C
Potency [2]: inactive | Potency [3]: inactive

CC1CC(OC(=O)C(O)c2ccccc2)CC(C)(C)N1C (stereo not drawn)
Potency [2]: inactive | Potency [3]: inactive
